# Bioassay records as filed in PubChem BioAssay.
# Most compounds without a hit are left out; they make up all but 4% or so of the library.
# TRPM1 prom inh – inhibitors of MITF-dependent TRPM1 promoter reporter, primary screen, cell-based, SK-MEL-5, single point, luciferase | SK-MEL-5 TRPM1 promoter luciferase, 24 h | inhibition, % at 12.5 µM | 330,000 compounds, 0.83% hits | AID 488899, 2010;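 active = mean inhibition across replicates of 60% or more, whatever share of single replicates reaches that level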
# TWEAK Fn14 block – inhibitors of TWEAK-Fn14 signaling, primary screen, luciferase reporter cells, uHTS; TWEAK-stimulated Fn14 reporter cells, luciferase luminescence, 8 h; AID 1159606, 2016; 360,000 compounds, 2% hits; inhibition, % at 10 µM; in the data active = inhibition above about 50%
# Peg3 promoter – Peg3 promoter-driven luciferase inhibitors, primary screen, cell-based, HeLa, luciferase luminescence; HeLa PEG-Prom luciferase reporter, overnight; inhibition, % at 20 µM; 360,000 compounds, 1.7% hits;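 active = inhibition of at least 50% at 20 µM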
# LMP1 NFkB inh – EBV LMP1-driven NF-kappaB luciferase reporter inhibitors, primary screen, cell-based, luminescence, single point | LMP1-induced NF-kappaB luciferase reporter cells | inhibition, % at 12.5 µM | 350,000 compounds, 0.69% hits | AID 504558, 2011; in the data active = inhibition above about 41%;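 note: 0% = neutral control wells and 100% = reference inhibitor control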
# HIF-2a inh – HIF-2a reporter inhibitors, primary screen, luminescence, 786-0 RCC cells; 786-0 RCC cells HIF-2a reporter, luciferase luminescence, overnight; inhibition, % at 18.8 µM; 360,000 compounds, 0.72% hits;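 active = inhibition of the luminescence signal of 40% or more relative to plate controls, in a single-dose primary screen at 18.75 µM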
# TROY NFkB inh – inhibitors of TROY-driven NF-kB signaling, primary screen, Q293 LMP1-TROYcd cells, NF-kB luciferase, uHTS; Q293 LMP1-TROYcd NF-kB luciferase reporter, 4 h; inhibition, % at 10 µM; 360,000 compounds, 0.98% hits; AID 1347056, 2019;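 active = compounds whose plate-normalised and pattern-corrected inhibition of the luciferase reporter signal at the single screening dose is 50% or more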
# * hit, by the source's call; nt = not tested or not shown.
SMILES,TRPM1 prom inh,TWEAK Fn14 block,Peg3 promoter,LMP1 NFkB inh,HIF-2a inh,TROY NFkB inh
C/C(=N\NC(=O)c1ccc(CN2CCc3ccccc3C2)cc1)c1ccccc1O,28,83*,-32,34,-75,38
COc1ccc(-n2nc3cc(C)c(NC(C)=O)cc3n2)cc1,3,75*,-28,20,-99,57*
CC(=O)NC(c1ccc(F)c(F)c1)c1nc(-c2cnc3ccccc3c2)cs1 (stereo not drawn),nt,-16,-88,nt,-129,-44
CCN(C[C@H]1N[C@@](C)(C(=O)OC)[C@H]2C(=O)N(C)C(=O)[C@@H]12)S(=O)(=O)c1ccc(OC)cc1,-4,9,-11,-9,-3,-4
CCCC(O)(c1ccc(Cl)cc1)C(CN1CCOCC1)c1ccc(Cl)cc1 (stereo not drawn),5,8,58*,12,7,20
CCOCCCNC(=O)CN1C(=O)/C(=C/c2ccccc2)Sc2ccccc21,3,16,3,6,-18,14
O=C(Cn1cnc2c(nnn2Cc2ccccc2)c1=O)N1CCN(c2ccccc2)CC1,7,10,9,83*,17,3
COc1cc(/C=N/Nc2ccc(C(=O)O)cc2)ccc1O,16,72*,-49,29,-37,27
CCCCCCCCCCCC1N=C(N)NC(CCCO)=C1C(=O)OC (stereo not drawn),-8,39,96*,-3,38,26
CCN(CC)CCN(C(=O)c1ccc2c(c1)OCCO2)c1nc2cc3c(cc2s1)OCO3,-9,-19,-20,4,-26,-35
COc1ccc(CC(=O)Nc2cc(S(C)(=O)=O)ccc2Cl)cc1S(=O)(=O)N1CCOCC1,-3,-3,-2,-3,14,2
COCC(=O)N1CCC(Oc2ccc(C(=O)N3C[C@H]4CC[C@H]3C4)cc2)CC1,-2,2,-4,65*,-13,9
Cc1ccccc1-n1c(SC(C)C(=O)NCC2CCCO2)nnc1-c1ccncc1 (stereo not drawn),0,7,3,-4,9,-17
Cc1cc(C)c[n+](-c2[nH]c(=O)sc2/C=N/NC([S-])=Nc2ccccc2)c1,6,-19,-6,6,16,-21
Cc1ccccc1[C@@]1(C)ON(c2ccccc2C(F)(F)F)C1=O,26,28,79*,0,29,-14
CCc1nc2ccc(C(=O)NCc3cccs3)cn2c1N(CC)Cc1cccc(Br)c1,nt,10,57*,nt,7,13
CC(=O)Nc1ccc(OCCC[n+]2ccccc2)cc1,-2,13,9,0,36,12
CCn1c2ccccc2c2cc(/C=N/O)ccc21,-2,71*,-20,21,3,34
COCCN1CSC(=S)N(Cc2ccco2)C1,25,-7,-2,45*,-1,12
O=C(NC12CC3CC(CC(C3)C1)C2)c1ccco1,0,10,9,5,6,-3
Cn1c(=O)[nH]c2c(c1=O)CCO2,-7,17,-9,7,5,2
Cc1ccccc1C1=C/C(=C(\SS/C(C(=O)c2ccc(OCC(=O)O)c(Cl)c2Cl)=C2\C=C(c3ccccc3C)SS2)C(=O)c2ccc(OCC(=O)O)c(Cl)c2Cl)SS1,8,57*,8,13,11,39
CCCCN1C2=NC(c3ccccc3)CN2c2ccccc21 (stereo not drawn),4,-20,15,7,10,-4
CCCc1[nH]nc2c1C(C1CCCCC1)C(C#N)=C(N)O2 (stereo not drawn),3,55*,38,-4,29,7
Nc1ccc(C23CC4CC(CC(O)(C4)C2)C3)cc1,-6,76*,9,24,4,74*
SMILES,TRPM1 prom inh,TWEAK Fn14 block,Peg3 promoter,LMP1 NFkB inh,HIF-2a inh,TROY NFkB inh
C=CCn1c(CSCc2ccc(C)cc2)nnc1SCC(=O)NCc1ccccc1,6,74*,10,-2,9,nt
O=C(CCCN1C(=O)/C(=C/c2ccc3c(c2)OCO3)SC1=S)Nc1ccc(C(=O)O)cc1,20,6,19,10,69*,19
C=C1C(=O)[C@]23C[C@H]1CCC2[C@@]1(C)C(C[C@@H]3O)[C@](C)(C(=O)OC)CC[C@@H]1O (stereo partly drawn),nt,98*,100*,nt,99*,59*
CC(=O)Nc1ccc(Sc2ncnc3scc(-c4ccccc4)c23)cc1,0,62*,10,14,31,29
Fc1cccc(C2NN=C(c3ccccc3)S2)c1 (stereo not drawn),-4,37,-178,5,-84,5
Cc1ccsc1/C=N/NC(=O)c1ccc2c(c1)OCCO2,3,70*,-41,59*,-77,7
O=C(CCCOc1ccc(Cl)cc1Cl)N/N=C/c1ccccc1O,22,-14,52*,10,-2,-24
Cc1ccnn1-c1ccc(C(=O)NCc2ccccc2CN2CCOCC2)cc1,3,7,-7,0,9,-10
O=C(NCCN1CCC(n2c(=O)[nH]c3ccccc32)CC1)c1ccccc1C(F)(F)F,nt,8,nt,nt,4,9
O=C1c2ccccc2C(=O)C1c1ccnc2ccccc12,36,100*,83*,13,24,42
CCOC(=O)[C@]12CCCC=C1N(Cc1ccccc1)C(=O)[C@H](CC(=O)N1CCC(c3ccccc3)CC1)C2,nt,nt,nt,nt,-6,nt
CCCCNc1nc(NCc2ccccc2)nc2ccccc12,nt,34,nt,nt,7,55*
Cc1cccc(N=NC(=S)NNc2cccc(C)c2)c1,-29,3,-262,-35,-233,17
Cc1cccc(C)c1NC(=O)[C@@]1(CC(=O)O)CC(/C=C/c2ccccc2)=NO1,7,13,5,6,12,-6
COC(=O)c1ccc2c(=O)n(Cc3ccc(C(=O)NCCCN4CCC(C)CC4)cc3)c(=S)[nH]c2c1,4,-5,-22,10,-5,-2
O=c1[nH]c(Nc2nc3ccccc3o2)nc2c1CCCC2,46,98*,58*,75*,-70,76*
Cn1c(NCCN2CCOCC2)nc2c1c(=O)n(Cc1cccc(Cl)c1)c(=O)n2C,5,80*,8,-1,10,nt
Clc1cc2cccnc2c2ncccc12,57,-27,50,25,-6,5
CC(Oc1ccc(F)cc1)C(=O)Nc1cc(S(=O)(=O)N2CCOCC2)ccc1N1CCCCC1 (stereo not drawn),5,-21,17,-9,17,-22
